Data taken from PubChem BioAssay AID1159580 (chemical genetic matrix, 2015).
The campaign covered roughly 5,500 compounds. About 2,000 (36%) were called active. Roughly 18% stayed inconclusive and do not appear here. Rule as the data show it: active = normalized growth mostly below about 0.91 (no sharp cut-off); inconclusive = no clear call, values can overlap the other calls; inactive = mostly above about 0.92. The list shows a part of the results.

Assay: chemical genetic growth profiling, strain panel (AID 1159580);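 also: tested at 20 µM; growth read once vehicle control cultures reached saturation at 30 °C; 1 = growth at the plate median or of vehicle wells; lower values mean less growth of the strain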
Conditions: S. cerevisiae deletion strains, growth OD

Measured: normalized growth

Cc1ccc2c(Cl)cc(Cl)c(O)c2n1
inactive: locus YAL021C, strain ccr4, hits give low values 0.998 | locus YAL026C, strain drs2, hits give low values 1.02 | locus YAL030W, strain snc1, hits give low values 1.01 | locus YBL061C, strain skt5, hits give low values 1.02 | locus YBR009C, strain hhf1, hits give low values 1.02 | locus YBR023C, strain chs3, hits give low values 1.02 | locus YBR171W, strain sec66, hits give low values 1.04 | locus YBR231C, strain swc5, hits give low values 1.03 | locus YBR279W, strain paf1, hits give low values 1.02 | locus YCL011C, strain gbp2, hits give low values 1.01 | locus YCL016C, strain dcc1, hits give low values 1.02 | locus YCL069W, strain vba3, hits give low values 1.01 | locus YCR088W, strain abp1, hits give low values 1.02 | locus YDL005C, strain med2, hits give low values 1.02 | locus YDL040C, strain nat1, hits give low values 1.02 | locus YDR001C, strain nth1, hits give low values 1.02 | locus YDR069C, strain doa4, hits give low values 1.03 | locus YDR137W, strain rgp1, hits give low values 1.06 | locus YDR159W, strain sac3, hits give low values 1.02 | locus YDR195W, strain ref2 0.987 | locus YDR297W, strain sur2, hits give low values 1.02 | locus YDR334W, strain swr1, hits give low values 1.02 | locus YDR335W, strain msn5, hits give low values 1.01 | locus YDR392W, strain spt3, hits give low values 1.02 | locus YEL003W, strain gim4, hits give low values 1.01 | locus YEL037C, strain rad23, hits give low values 1.02 | locus YEL061C, strain CIN8 (second series), hits give low values 1.01 | locus YER015W, strain faa2, hits give low values 1.01 | locus YER016W, strain bim1, hits give low values 1.02 | locus YER111C, strain swi4, hits give low values 1.02 | locus YER155C, strain BEM2 (second series), hits give low values 1.02 | locus YFR010W, strain ubp6, hits give low values 1.01 | locus YGL167C, strain pmr1, hits give low values 1.03 | locus YGL173C, strain kem1, hits give low values 1.02 | locus YGL227W, strain vid30, hits give low values 1.05 | locus YGL240W, strain doc1, hits give low values 1.02 | locus YGL253W, strain hxk2, hits give low values 1.01 | locus YHR013C, strain ard1, hits give low values 1.04 | locus YHR027C, strain rpn1, hits give low values 1.02 | locus YHR142W, strain chs7, hits give low values 1.03 | locus YJL092W, strain hpr5, hits give low values 1.02 | locus YJL095W, strain BCK1 (second series), hits give low values 1.04 | locus YJL115W, strain asf1, hits give low values 1.03 | locus YJL129C, strain trk1, hits give low values 1.02 | locus YJL154C, strain vps35, hits give low values 1.02 | locus YJL164C, strain tpk1, hits give low values 1.02 | locus YJL166W, strain qcr8, hits give low values 1.04 | locus YJL187C, strain SWE1, hits give low values 0.999 | locus YKL160W, strain elf1, hits give low values 1.02 | locus YKR026C, strain gcn3, hits give low values 1.02 | locus YKR091W, strain srl3, hits give low values 1.02 | locus YLL001W, strain dnm1, hits give low values 1.02 | locus YLL026W, hits give low values 0.999 | locus YLL041C, strain sdh2, hits give low values 1.03 | locus YLR027C, strain aat2, hits give low values 1.02 | locus YLR221C, strain rsa3, hits give low values 1.01 | locus YLR258W, strain gsy2, hits give low values 1.02 | locus YLR262C, strain YPT6 (second series), hits give low values 1 | locus YLR320W, strain mms22, hits give low values 1.03 | locus YLR342W, strain FKS1, hits give low values 1.05 | locus YLR357W, strain rsc2, hits give low values 1.04 | locus YLR370C, strain arc18, hits give low values 1.02 | locus YLR384C, strain iki3, hits give low values 1.03 | locus YML120C, strain ndi1, hits give low values 1 | locus YMR058W, strain fet3, hits give low values 1.01 | locus YMR125W, strain sto1, hits give low values 1.02 | locus YMR129W, hits give low values 1.01 | locus YMR205C, strain PFK2, hits give low values 1.02 | locus YMR231W, strain pep5, hits give low values 1.02 | locus YNL071W, strain lat1, hits give low values 1.01 | locus YNL209W, strain ssb2, hits give low values 1.01 | locus YNL248C, strain rpa49, hits give low values 1.01 | locus YNL322C, strain KRE1 (second series), hits give low values 1.03 | locus YNR049C, strain mso1, hits give low values 1.03 | locus YOR001W, strain rrp6, hits give low values 1.02 | locus YOR070C, strain gyp1, hits give low values 1.03 | locus YOR080W, strain dia2, hits give low values 1.02 | locus YOR083W, strain WHI5, hits give low values 1.03 | locus YOR106W, strain vam3, hits give low values 1.01 | locus YOR265W, strain rbl2, hits give low values 1.01 | locus YOR270C, strain vph1, hits give low values 1.02 | locus YOR290C, strain snf2, hits give low values 1.03 | locus YPL051W, strain arl3, hits give low values 1.01 | locus YPL078C, strain atp4, hits give low values 1.01 | locus YPL106C, strain sse1, hits give low values 1 | locus YPL240C, strain hsp82, hits give low values 1.01
